The text below walks through data of PubChem BioAssay (NCATS).

Values joined by “and” are separate entries in the source; they are usually repeats but may differ in a detail not shown here. Equal values may be shown once. Inconclusive results are not listed. Active and inactive are the calls of the source. Unless noted, the call rests on the fitted dose curve; in most records, active means well fitted curve in the direction sought with a large enough effect; inconclusive means small, poorly fitted or top-dose-only effect, or another doubt; inactive means no such curve, though single readings can be large; an effect the other way counts as inactive or inconclusive.

Catechol O-methyltransferase (Homo sapiens), sequence (P21964 whole entry, looked up): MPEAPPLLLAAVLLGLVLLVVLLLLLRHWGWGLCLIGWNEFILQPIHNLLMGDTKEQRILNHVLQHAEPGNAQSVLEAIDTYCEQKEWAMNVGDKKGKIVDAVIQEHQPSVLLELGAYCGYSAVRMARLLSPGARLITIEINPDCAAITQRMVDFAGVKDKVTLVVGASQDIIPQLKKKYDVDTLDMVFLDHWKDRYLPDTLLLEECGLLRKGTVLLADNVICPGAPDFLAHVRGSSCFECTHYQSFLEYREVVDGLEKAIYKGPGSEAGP
Rap guanine nucleotide exchange factor 3 (Homo sapiens), sequence (O95398 whole entry, looked up): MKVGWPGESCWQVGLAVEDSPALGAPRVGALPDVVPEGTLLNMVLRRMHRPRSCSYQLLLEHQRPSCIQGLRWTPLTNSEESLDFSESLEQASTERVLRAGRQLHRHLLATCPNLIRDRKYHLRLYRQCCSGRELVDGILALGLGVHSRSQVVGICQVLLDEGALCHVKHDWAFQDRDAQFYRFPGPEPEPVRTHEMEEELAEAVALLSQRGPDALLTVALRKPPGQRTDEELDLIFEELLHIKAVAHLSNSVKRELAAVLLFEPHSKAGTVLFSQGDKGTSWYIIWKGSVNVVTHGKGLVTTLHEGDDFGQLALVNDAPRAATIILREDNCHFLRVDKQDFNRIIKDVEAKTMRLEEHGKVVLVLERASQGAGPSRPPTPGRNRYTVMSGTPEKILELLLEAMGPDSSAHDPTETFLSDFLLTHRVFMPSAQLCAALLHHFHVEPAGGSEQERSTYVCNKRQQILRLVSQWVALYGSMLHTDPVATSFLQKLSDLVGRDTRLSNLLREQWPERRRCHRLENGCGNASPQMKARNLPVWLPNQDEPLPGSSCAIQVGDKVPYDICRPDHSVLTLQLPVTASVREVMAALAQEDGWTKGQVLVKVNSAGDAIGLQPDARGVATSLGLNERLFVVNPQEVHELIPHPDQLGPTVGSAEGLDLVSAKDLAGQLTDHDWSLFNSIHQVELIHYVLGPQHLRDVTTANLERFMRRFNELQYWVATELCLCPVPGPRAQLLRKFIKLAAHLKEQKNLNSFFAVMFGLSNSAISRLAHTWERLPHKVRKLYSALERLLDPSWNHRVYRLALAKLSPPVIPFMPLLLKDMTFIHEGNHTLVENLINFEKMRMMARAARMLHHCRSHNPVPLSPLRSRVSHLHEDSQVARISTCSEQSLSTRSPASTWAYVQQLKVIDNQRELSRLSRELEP

For one assay, the target named is Rap guanine nucleotide exchange factor 4 (Homo sapiens) (UniProt Q8WZA2). Description: Confirmatory qHTS for antagonist of cAMP-regulated guanine nucleotide exchange factor 4 (EPAC2) (AID 1645885). Further: nearly all actives have a fitted effect of over 25% in size. Further: potency means the concentration at half of the fitted maximal effect. On activity change, negative = inhibition: on the % scale 0 is the no-effect control and ±100 the full control effect. Particulars: EPAC2 Rap1B-BODIPY-GDP exchange fluorescence, biochemical; series mostly up to 114 µM. For orientation: qHTS replaces the single test concentration by a dilution series.
Rap guanine nucleotide exchange factor 4 (Homo sapiens), sequence (Q8WZA2 whole entry, looked up): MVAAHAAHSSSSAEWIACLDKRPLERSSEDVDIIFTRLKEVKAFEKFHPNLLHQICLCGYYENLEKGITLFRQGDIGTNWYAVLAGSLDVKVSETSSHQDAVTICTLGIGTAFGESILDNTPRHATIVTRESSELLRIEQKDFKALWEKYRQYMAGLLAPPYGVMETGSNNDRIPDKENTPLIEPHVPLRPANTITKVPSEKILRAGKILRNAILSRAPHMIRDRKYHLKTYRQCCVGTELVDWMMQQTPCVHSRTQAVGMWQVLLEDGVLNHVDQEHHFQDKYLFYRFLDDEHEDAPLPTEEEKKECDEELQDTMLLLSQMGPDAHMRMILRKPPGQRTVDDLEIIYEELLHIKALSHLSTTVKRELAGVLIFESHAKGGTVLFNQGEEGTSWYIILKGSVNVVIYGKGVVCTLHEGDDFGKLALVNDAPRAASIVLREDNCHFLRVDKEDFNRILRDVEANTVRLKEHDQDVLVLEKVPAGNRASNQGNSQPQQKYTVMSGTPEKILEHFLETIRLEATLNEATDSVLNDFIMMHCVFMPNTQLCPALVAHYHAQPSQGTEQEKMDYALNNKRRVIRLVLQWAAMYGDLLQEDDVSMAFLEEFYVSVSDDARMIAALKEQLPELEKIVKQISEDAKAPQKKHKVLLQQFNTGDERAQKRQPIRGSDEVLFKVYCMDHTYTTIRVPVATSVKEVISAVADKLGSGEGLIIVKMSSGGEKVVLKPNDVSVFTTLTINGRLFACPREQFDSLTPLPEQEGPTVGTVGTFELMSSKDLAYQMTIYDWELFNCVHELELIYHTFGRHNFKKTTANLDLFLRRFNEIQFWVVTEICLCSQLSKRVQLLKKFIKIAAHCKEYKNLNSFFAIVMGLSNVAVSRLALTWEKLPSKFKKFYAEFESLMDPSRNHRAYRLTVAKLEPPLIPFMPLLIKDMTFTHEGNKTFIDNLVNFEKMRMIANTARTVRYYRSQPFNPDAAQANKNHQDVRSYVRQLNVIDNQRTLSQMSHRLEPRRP
As to `Nc1ncnc2c1nc(Br)n2C1OC2COP(=O)(O)O[C@@H]2C1O` (stereo not given in full), the Potency is 5.55 µM (active) and 3.93 µM (active).

On to `CC(C)(CO)Cc1cc(C(C)(C)C)c(O)c(C(C)(C)C)c1`, for which the Potency was 49.4 µM (active).

As to `Nc1ncnc2c1nc(Sc1ccc(Cl)cc1)n2[C@H]1OC2COP(=O)(O)O[C@@H]2C1O` (stereo not given in full), the Potency is 1.97 µM (active).

Regarding `C[C@@]1(C2CCCC2)Cc2cc(OCC(=O)O)c(Cl)c(Cl)c2C1=O`, the Potency was 17.5 µM (active).

On to `CCCc1c(OCCCOc2ccc(OCC(=O)O)cc2)ccc(C(C)=O)c1O`, for which the Potency is 15.6 µM (active).

On to `CCCC(=O)NCCc1c2n(c3ccc(OC)cc13)CCCc1ccccc1-2`, for which the Potency was 7.84 µM (active).

Turning to `c1ccc(C(NCc2cccnc2)(c2ccccc2)c2ccccc2)cc1`, the Potency is 1.11 µM (active).

Take `CC(/C=C/c1cccc(Oc2ccc(F)cc2)c1)N(O)C(N)=O` (stereo not given): the Potency is 44.1 µM (active).

For `COC(=O)C1=C(C)NC(C)=C([N+](=O)[O-])C1c1ccccc1C(F)(F)F` (stereo not given), the Potency result was “inactive”.

Take `CCCC[C@@]1(C2CCCC2)Cc2cc(OCC(=O)O)c(Cl)c(Cl)c2C1=O`: the Potency was 6.01 µM (active) and 3.5 µM (active).

In the case of `CC(=O)N[C@@H](Cc1c[nH]c2ccccc12)C(=O)OCc1cc(C(F)(F)F)cc(C(F)(F)F)c1`, the Potency is 35 µM (active).

Regarding `C[C@H](NC(=O)/C(C#N)=C/c1ccc(O)c(O)c1)c1ccccc1`, the Potency result was “inactive”.

Regarding `O=C1Nc2ccc(I)cc2/C1=C/c1cc(Br)c(O)c(Br)c1`, the Potency is 35 µM (active).

A further assay concerns the target Rap guanine nucleotide exchange factor 3 (Homo sapiens) (UniProt O95398). Description: Counterscreen qHTS for antagonist of cAMP-regulated guanine nucleotide exchange factor 3 (EPAC1) (AID 1645888).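 Further: fluorescence loss as bound BODIPY-GDP is released from Rap1B; % of control where 0% means no effect.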 Particulars: Rap1B-BODIPY-GDP nucleotide exchange, fluorescence; series mostly up to 154 µM. The method in brief: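 Rap1B–BODIPY-GDP (250 nM) with 50 uM GDP; compounds pin-transferred to 9.74 nM–152 uM final (activator) or from 7.32 nM upwards (inhibitor). Fluorescence Ex/Em 480/540 nm read at 5 and 30 min, then after adding cAMP or buffer, at room temperature.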
For the compound `CCCc1c(OCCCOc2ccc(OCC(=O)O)cc2)ccc(C(C)=O)c1O`, the outcome is “inactive”.

For `COC(=O)C1=C(C)NC(C)=C([N+](=O)[O-])C1c1ccccc1C(F)(F)F` (stereo not given), the outcome was “inactive”.

Turning to `CCCC[C@@]1(C2CCCC2)Cc2cc(OCC(=O)O)c(Cl)c(Cl)c2C1=O`, the outcome was “inactive”.

For another assay the target is unchanged. Description: Counterscreen qHTS for agonist of cAMP-regulated guanine nucleotide exchange factor 3 (EPAC1) (AID 1645889). Further: % of control where 0% means no effect; nearly all actives have a fitted effect of over 40% in size. As to conditions: EPAC1 Rap1B-BODIPY-GDP exchange, fluorescence; series mostly up to 154 µM. The text has this:
Assay Provider (PI): Xiaodong Cheng Ph.D. The University of Texas Medical Branch, […], TX MLPCN Grant: NS066510 In multi-cellular eukaryotic organisms, the effects of cAMP are transduced by two ubiquitously-expressed intracellular cAMP receptors, the classic protein kinase A/cAMP-dependent protein kinase (PKA/cAPK) and the more recently discovered exchange protein directly activated by cAMP/cAMP-regulated guanine nucleotide exchange factor (EPAC/cAMP-GEF). Both PKA and EPAC are ubiquitously expressed in all tissues, and an increase in intracellular cAMP levels will lead to the activation of both PKA and EPAC. Therefore, careful dissections of the individual role and relative contribution of EPAC and PKA within the overall cAMP signaling in various model systems are critical for further elucidating the mechanism of cAMP signaling. To date no EPAC-specific antagonists and agonist, as well as isoform-specific agonists have been reported, and developing EPAC-specific pharmacological probes to determine the physiological functions that EPAC play in the overall cAMP-mediated signaling remains a major challenge within the research field. Furthermore, identified regulators of EPAC may lead to new mechanism-based therapeutic strategies specifically targeting the EPAC / cAMP-signaling components as EPAC has been implicated to play important roles in major human pathological conditions such as diabetes, heart disease, and cancer. This qHTS will be used to screen the Molecular Libraries Small Molecule Repository (MLSMR) as a concentration-titration series using the NCGC unique quantitative screening (qHTS) platform to find activators for EPAC1. […] Activators are identified by monitoring the change in fluorescence signal as the exchanged free BODIPY-GDP has a reduced fluorescence compared to Rap1-bound BODIPY-GDP. […]
EPAC1 Counterscreen PROTOCOL TABLE SEQUENCE No. (e.g., 1, 2, 3, etc.); […] […] Fluorescence. (Read 1), Ex/Em = 480 nm / 540 nm. […] Fluorescence. (Read 2), Ex/Em = 480 nm/ 540 nm. […] Fluorescence. (Read 3), Ex/Em = 480 nm / 540 nm. […] Fluorescence. (Read 4), Ex/Em = 480 nm / 540 nm. […]
As for `CCCc1c(OCCCOc2ccc(OCC(=O)O)cc2)ccc(C(C)=O)c1O`, the outcome is “inactive”.

For `COC(=O)C1=C(C)NC(C)=C([N+](=O)[O-])C1c1ccccc1C(F)(F)F` (stereo not given), the outcome is “inactive”.

For `CCCC[C@@]1(C2CCCC2)Cc2cc(OCC(=O)O)c(Cl)c(Cl)c2C1=O`, the outcome is “inactive”.

Another assay has as its target Catechol O-methyltransferase (Homo sapiens) (UniProt P21964). Nature of the assay: Confirmatory Screen for Target Class Profiling of Small Molecule Inhibitors of Methyltransferases (AID 1745852; calls by dose curve; on activity change, negative = inhibition: on the % scale 0 is the no-effect control and ±100 the full control effect). Particulars: MTase-Glo luminescence, SAH detection, recombinant enzyme; measured here: COMT max response; stronger effect = lower value.
Regarding `O=C(O)/C=C/c1ccc(O)c(O)c1`, the activity stood at 150%.

For the compound `C[C@@]1(C2CCCC2)Cc2cc(OCC(=O)O)c(Cl)c(Cl)c2C1=O`, the activity came out at 5.42%.

As for `CCCc1c(OCCCOc2ccc(OCC(=O)O)cc2)ccc(C(C)=O)c1O`, the activity came to 14.3%.

On to `O=C(O)Cc1ccc(O)c(O)c1`, for which the activity came out at 122%.

In the case of `CCCC[C@@]1(C2CCCC2)Cc2cc(OCC(=O)O)c(Cl)c(Cl)c2C1=O`, the activity is 8.39%.

For the compound `C=CCN1CCc2cc(O)c(O)cc2C(c2ccccc2)C1` (stereo not given), the activity was determined as 101%.

Take `C[C@H](NC(=O)/C(C#N)=C/c1ccc(O)c(O)c1)c1ccccc1`: the activity was determined as 72.5%.

For `CN(C)C(=O)/N=N/C(=O)N(C)C`, the activity is -3.94%.

Another assay has as its target Guanidinoacetate N-methyltransferase (Homo sapiens) (UniProt Q14353). The assay is described as above. Particulars: MTase-Glo luminescence, SAH detection, recombinant enzyme; activity change, negative = inhibition: at 57.3 µM (top of the series).
For `O=C(O)/C=C/c1ccc(O)c(O)c1`, the activity change, negative = inhibition was determined as 0.674%.

Regarding `C[C@@]1(C2CCCC2)Cc2cc(OCC(=O)O)c(Cl)c(Cl)c2C1=O`, the activity change, negative = inhibition came to 7.12%.

On to `CCCc1c(OCCCOc2ccc(OCC(=O)O)cc2)ccc(C(C)=O)c1O`, for which the activity change, negative = inhibition was 1.18%.

Take `O=C(O)Cc1ccc(O)c(O)c1`: the activity change, negative = inhibition is 5.19%.

With `CCCC[C@@]1(C2CCCC2)Cc2cc(OCC(=O)O)c(Cl)c(Cl)c2C1=O`, the activity change, negative = inhibition is 7.65%.

With `C=CCN1CCc2cc(O)c(O)cc2C(c2ccccc2)C1` (stereo not given), the activity change, negative = inhibition was determined as 8.51%.

Turning to `C[C@H](NC(=O)/C(C#N)=C/c1ccc(O)c(O)c1)c1ccccc1`, the activity change, negative = inhibition was 2.74%.

With `CN(C)C(=O)/N=N/C(=O)N(C)C`, the activity change, negative = inhibition was found to be 0.919%.
